Experimental data: the supplement of paper PMC9694430
Structures can show the parent of a compound that is named as a salt.

Tested on: LOC_OS05G07850-cb002
Assay: thermal shift delta Tm vs DMSO control; higher = stronger stabilization (binding)
Conditions: 12.5 µM; protein concentration 2 µM
Outline: (§1)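 Rice kinase domain constructs were expressed in E. coli, purified, and tested by differential scanning fluorimetry with compound added in DMSO. Each well of a 96-well plate held 19.5 μl of 2 μM kinase in 100 mM potassium phosphate pH 7.5, 150 mM NaCl, 10% glycerol and 5 × SYPRO Orange, and fluorescence was read from 25°C to 95°C at 0.05°C/s. The melting temperature shift is the mean of triplicates, taken against protein with DMSO alone after Boltzmann fitting.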

Which “thermal shift delta Tm” value does the source give for Cc1cc(NC(=O)c2cccc(NC(=O)/C=C/CN(C)C)c2)ccc1Nc1nccc(-c2cccnc2)n1 here?
Its value is 2.7 °C.

For Nc1nccc(Oc2ccc(NC(=O)c3c[nH]cc(-c4ccc(F)cc4)c3=O)cc2F)c1Cl, which “thermal shift delta Tm” value is on record?
The value was 14.9 °C.

COc1ccc(/C=C/C(=O)C2(C(=O)/C=C/c3ccc(OC)c(OC)c3)CCCCC2)cc1OC was tested. Which “thermal shift delta Tm” value did it give?
The value was 0.62 °C.

For CC(C)CC(=O)Nc1n[nH]c2c1CN(C(=O)C1CCN(C)CC1)C2(C)C, which “thermal shift delta Tm” value is on record?
Its value is 0.58 °C.

Tested on: LOC_OS05G16824-cb004
Assay: as above
Conditions: 12.5 µM; protein concentration 2 µM
Outline: as §1

With CCn1c(=O)c(-c2ccc(-c3cncs3)cc2Cl)cc2cnc(Nc3ccc(N4CCN(C)CC4)cc3)nc21 as the compound, how does the “thermal shift delta Tm” value read?
The value was 0.07 °C.

With CNC(=O)c1cccc(-c2ccc3c(N4CCOC[C@@H]4C)nc(N4CCOC[C@@H]4C)nc3n2)c1 [Vistusertib (AZD2014)] as the compound, how does the “thermal shift delta Tm” value read?
Its value is -6.13 °C.

CC(C)S(=O)(=O)c1ccc2nccc(Nc3ccc4scnc4c3)c2c1 was tested. Which “thermal shift delta Tm” value did it give?
Its value is 4.91 °C.

For Cn1cc(-c2ccc3ncc(Cc4ccc5ncccc5c4)n3n2)cn1, which “thermal shift delta Tm” value is on record?
Its value is -1.27 °C.

With N#Cc1ccc2ncnc(NCCc3ccccc3)c2c1 [Senexin A] as the compound, how does the “thermal shift delta Tm” value read?
Its value is 4.32 °C.

O=C1NC(=O)/C(=C/c2ccc3nccc(-c4ccncc4)c3c2)S1 was tested. Which “thermal shift delta Tm” value did it give?
The value was 0.06 °C.

For Cn1cnc2c(F)c(Nc3ccc(Br)cc3F)c(C(=O)NOCCO)cc21, which “thermal shift delta Tm” value is on record?
Its value is -1.71 °C.

Which “thermal shift delta Tm” value does the source give for Cc1cc(Nc2ncc(Cl)c(Nc3ccccc3S(=O)(=O)C(C)C)n2)c(OC(C)C)cc1C1CCNCC1 [Ceritinib (LDK378)] here?
The value was -1.5 °C.

Cc1nc2ccc(-n3ncc(C(=O)c4cc5ccccc5[nH]4)c3N)cc2[nH]1 was tested. Which “thermal shift delta Tm” value did it give?
Its value is 0.01 °C.

For C=C[C@@](C)(/C=C/c1ccc(O)cc1)CCC=C(C)C [Bakuchiol], which “thermal shift delta Tm” value is on record?
The value was -1.27 °C.

With C=CC(=O)Nc1cccc(Nc2nc(Nc3ccc(N4CCN(C(C)=O)CC4)cc3OC)ncc2C(F)(F)F)c1 [Rociletinib (CO-1686, AVL-301)] as the compound, how does the “thermal shift delta Tm” value read?
Its value is 4.44 °C.

For CCCS(=O)(=O)Nc1ccc(F)c(C(=O)c2c[nH]c3ncc(-c4ccc(Cl)cc4)cc23)c1F [Vemurafenib (PLX4032, RG7204)], which “thermal shift delta Tm” value is on record?
The value was -0.4 °C.

With COc1cc(OC)c(C=C2C(=O)Nc3ccccc32)c(OC)c1 as the compound, how does the “thermal shift delta Tm” value read?
The value was -0.46 °C.

How did the “thermal shift delta Tm” value turn out when CCN(CC)CCCC(C)Nc1nc(C)cc(Nc2ccc3nc(C)cc(N)c3c2)n1 (configuration not stated) was run?
Its value is -1.91 °C.

CN1CC(O)C2=C/C(=N/NC(N)=O)C(=O)C=C21 (configuration not stated) [Carbazochrome] was tested. Which “thermal shift delta Tm” value did it give?
Its value is -3.49 °C.

Which “thermal shift delta Tm” value does the source give for Cc1cc(Nc2cc(N3CCN(C)CC3)nc(/C=C/c3ccccc3)n2)n[nH]1 here?
Its value is 11.2 °C.

Cc1ccc(NC(=O)Nc2cc(C(F)(F)F)ccc2F)cc1Nc1ccc2c(c1)NC(=O)/C2=C\c1ccc[nH]1 was tested. Which “thermal shift delta Tm” value did it give?
Its value is 2.11 °C.

With CO[C@H]1C[C@@H]2CC[C@@H](C)[C@@](O)(O2)C(=O)C(=O)N2CCCC[C@H]2C(=O)O[C@H]([C@H](C)C[C@@H]2CC[C@@H](O)[C@H](OC)C2)CC(=O)[C@H](C)/C=C(\C)[C@@H](O)[C@@H](OC)C(=O)[C@H](C)C[C@H](C)/C=C/C=C/C=C/1C [Rapamycin (Sirolimus)] as the compound, how does the “thermal shift delta Tm” value read?
Its value is -0.52 °C.

For C[S+]([O-])c1ccc(-c2nc(-c3ccc(F)cc3)c(-c3ccncc3)[nH]2)cc1 (configuration not stated), which “thermal shift delta Tm” value is on record?
Its value is -0.97 °C.

How did the “thermal shift delta Tm” value turn out when CO[C@H]1CC[C@H](N2C(=O)CNc3ncc(-c4ccc(C(C)(C)O)nc4)nc32)CC1 was run?
The value was -2.4 °C.

O=C(Nc1ccccc1C(=O)NC1CCCCNC1=O)c1cc2ccccc2s1 (configuration not stated) was tested. Which “thermal shift delta Tm” value did it give?
The value was -1.58 °C.

Which “thermal shift delta Tm” value does the source give for CCN1CCN(Cc2ccc(-c3cc4c(N[C@H](C)c5ccccc5)ncnc4[nH]3)cc2)CC1 here?
The value was 3.87 °C.

With Cc1cnc(NC(=O)Nc2cc(Br)c(C)cc2OC[C@@H]2CNCCO2)cn1 as the compound, how does the “thermal shift delta Tm” value read?
The value was 5.41 °C.

Cc1ccc(NC(=O)c2ccc(CN3CCN(C)CC3)cc2)cc1Nc1nccc(-c2cccnc2)n1 [Imatinib Mesylate (STI571)] was tested. Which “thermal shift delta Tm” value did it give?
The value was 0.21 °C.

For NC(=O)c1ccc(N(C(N)=O)c2c(F)cccc2F)nc1-c1ccc(F)cc1F, which “thermal shift delta Tm” value is on record?
Its value is -5.64 °C.

Which “thermal shift delta Tm” value does the source give for Cc1nc(-c2cn3c(n2)-c2ccc(-c4cnn(C(C)(C)C(N)=O)c4)cc2OCC3)n(C(C)C)n1 [Taselisib (GDC 0032)] here?
The value was 0.74 °C.

COc1cc(N2CCC(N(C)C)CC2)ccc1Nc1ncc(Cl)c(Nc2ccccc2P(C)(C)=O)n1 was tested. Which “thermal shift delta Tm” value did it give?
Its value is 6.56 °C.

Which “thermal shift delta Tm” value does the source give for COc1cc2c(Nc3ccc(NC(=O)c4ccccc4)cc3)ncnc2cc1OCCCN1CCOCC1 here?
Its value is 1.9 °C.

How did the “thermal shift delta Tm” value turn out when CNC(=O)c1cc(Oc2ccc(NC(=O)Nc3cc(C(C)(C)C)nn3-c3ccc4ncccc4c3)c(F)c2)ccn1 [Rebastinib (DCC-2036)] was run?
The value was 0.76 °C.

With CC(C)(CO)n1cc(C(=O)c2cncc(NC(=O)Cc3ccc(Cl)cn3)c2)c2cnc(N)nc21 as the compound, how does the “thermal shift delta Tm” value read?
Its value is -0.67 °C.

With CS(=O)(=O)N1CCN(Cc2cc3nc(-c4cccc5[nH]ncc45)nc(N4CCOCC4)c3s2)CC1 [Pictilisib (GDC-0941)] as the compound, how does the “thermal shift delta Tm” value read?
Its value is 0.86 °C.

How did the “thermal shift delta Tm” value turn out when C[C@@H]1COC(Nc2ccc3ncnc(Nc4ccc(OCc5nccs5)c(Cl)c4)c3c2)=N1 [Varlitinib] was run?
The value was -3.4 °C.

Which “thermal shift delta Tm” value does the source give for COc1cc(Nc2ncc(F)c(Nc3ccc4c(n3)NC(=O)C(C)(C)O4)n2)cc(OC)c1OC here?
The value was 12.2 °C.

With CC(C)n1nc(-c2ccc3oc(N)nc3c2)c2c(N)ncnc21 as the compound, how does the “thermal shift delta Tm” value read?
Its value is -0.35 °C.

Cc1cc(NC(=O)c2cccc(NC(=O)/C=C/CN(C)C)c2)ccc1Nc1nccc(-c2cccnc2)n1 was tested. Which “thermal shift delta Tm” value did it give?
The value was 1.96 °C.

How did the “thermal shift delta Tm” value turn out when Nc1nccc(Oc2ccc(NC(=O)c3c[nH]cc(-c4ccc(F)cc4)c3=O)cc2F)c1Cl was run?
The value was -0.78 °C.

COc1ccc(/C=C/C(=O)C2(C(=O)/C=C/c3ccc(OC)c(OC)c3)CCCCC2)cc1OC was tested. Which “thermal shift delta Tm” value did it give?
The value was -3.56 °C.

CC(C)CC(=O)Nc1n[nH]c2c1CN(C(=O)C1CCN(C)CC1)C2(C)C was tested. Which “thermal shift delta Tm” value did it give?
The value was 0.18 °C.
